Assay results as given in the supplement of paper PMC9446081.
In all, about 39,000 compounds went through this assay and about 220 (0.56%) showed activity. The entries come from a sample that favours actives as a whole.

system: Escherichia coli K-12 BW25113; assay: relative growth (OD600 normalised to plate interquartile mean) (fraction); higher = less growth inhibition, active = 0.2 or less; details: 50 µM; LB; incubation time: overnight (16-24 h)
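Note: Wild-type cells incubated without shaking, value is the mean of two biological replicates.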

Structure (SMILES)	relative growth
Cc1noc(C)c1S(=O)(=O)Nc1ccc2c(c1)C(=O)N([C@H](C)CO)C[C@@H](C)[C@H](CN(C)C(=O)NC1CCCCC1)O2	1.01 (inactive)
CO[C@H]1CN(C)C(=O)c2ccc(NS(C)(=O)=O)cc2OC[C@H](C)N(C(=O)C2CCCCC2)C[C@@H]1C	0.962 (inactive)
Cn1nnnc1SCC1=C(C(=O)[O-])N2C(=O)C(NC(=O)C(O)c3ccccc3)C2SC1.[Na+] (stereo not given)	0.0463 (active)
C[C@@H]1CN([C@@H](C)CO)C(=O)c2cc(Br)cnc2O[C@H]1CN(C)C(=O)c1ccc2c(c1)OCO2	0.994 (inactive)
CCC(C)CCCCC(=O)NC(CCN)C(=O)NC(C(=O)NC(CCN)C(=O)NC1CCNC(=O)C(C(C)O)NC(=O)C(CCN)NC(=O)C(CCN)NC(=O)C(CC(C)C)NC(=O)C(Cc2ccccc2)NC(=O)C(CCN)NC1=O)C(C)O.O=S(=O)(O)O (stereo not given)	0.0419 (active)
COc1ccc(Cc2nn[nH]n2)cc1	1 (inactive)
CC(=O)N1CCN(C(=O)C(=O)NC[C@H](c2ccc(N(C)C)cc2)N2CCOCC2)CC1	0.989 (inactive)
Cc1noc(C)c1NC(=O)Nc1ccc2c(c1)C(=O)N([C@@H](C)CO)C[C@@H](C)[C@H](CN(C)Cc1ccncc1)OCCCC[C@H](C)O2	0.993 (inactive)
COc1ccc(C(=O)Nc2ccc3c(c2)C(=O)N(C)[C@@H]2CC[C@@H](CC(=O)NCC4CC4)O[C@H]2CO3)cc1	0.96 (inactive)
CCN1CCN(C(=O)N[C@@H](C(=O)N[C@@H]2C(=O)N3[C@@H]2SC(C)(C)[C@@H]3C(=O)O)c2ccccc2)C(=O)C1=O	0.606 (inactive)
C=CCOC(=O)[C@H]1[C@@H]2C(=O)O[C@@H](c3ccccc3)[C@@H](c3ccccc3)N2[C@@H](c2ccc(OCCOC(=O)NCCCCCC(=O)NO)cc2)[C@@]12C(=O)Nc1ccc(I)cc12	0.993 (inactive)
COc1ccc(NC(=O)N(C)C[C@H]2Oc3c(NS(=O)(=O)c4cn(C)cn4)cccc3C(=O)N([C@@H](C)CO)C[C@@H]2C)cc1	0.995 (inactive)
NC(=O)c1cc(S(N)(=O)=O)ccc1Cl	0.993 (inactive)
CN(C)c1cc(CNCC(C)(C)C)c(O)c2c1C[C@H]1C[C@H]3[C@H](N(C)C)C(=O)[C@H](C(N)=O)C(=O)[C@@]3(O)C(=O)[C@@H]1C2=O	0.0692 (active)
Cc1noc(C)c1S(=O)(=O)Nc1ccc2c(c1)CC(=O)N([C@H](C)CO)C[C@H](C)[C@H](CN(C)S(=O)(=O)c1c(C)noc1C)O2	1.01 (inactive)
C=CC(=O)NCCc1ccncc1	1.05 (inactive)
C[C@H](CO)N1C[C@H](C)[C@@H](CN(C)Cc2ccc3c(c2)OCO3)Oc2ccc(NC(=O)CCCN(C)C)cc2CC1=O	0.975 (inactive)
C[C@H]1[C@H](NC(=O)/C(=N\OC(C)(C)C(=O)O)c2csc(N)n2)C(=O)N1S(=O)(=O)O	0.0312 (active)
Cc1ccc(S(=O)(=O)O)cc1.NC1CCN(c2nc3c(cc2F)c(=O)c(C(=O)O)cn3-c2ccc(F)cc2F)C1.O (stereo not given)	0.0925 (active)
Oc1c(Br)cc(Br)c2cccnc12	0.379 (inactive)
